TRPML1 ag: qHTS for Agonists of the Human Mucolipin Transient Receptor Potential 1 (TRPML1); Mucolipin-1 (Homo sapiens), Q9GZU1; TRPML1-expressing cells, Ca2+ dye fluorescence, FDSS; activation, % (concentration not given with the values); 410,000 compounds, 0.12% hits; AID 624414, 2012; in the data active means activation above about 50%; inconclusive means mostly about 30% to 49%; further: 0% is about no effect
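Agonist activity was taken from a 110 s kinetic Ca2+ dye read on the FDSS after pinning compounds onto TRPML1-DL cells. The cells were seeded at 1,500/well with Tet inducer, incubated about 16 h, then dye-loaded at room temperature.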
TRPML1 inh: qHTS for Inhibitors of the Human Mucolipin Transient Receptor Potential 1 (TRPML1). Mucolipin-1 (Homo sapiens), Q9GZU1. TRPML1-inducible cells, Ca2+ dye fluorescence, FDSS; hits give low values; inhibition of EC80 agonist-evoked calcium signal. activity change, negative = inhibition, % (test concentration not listed). 390,000 compounds, 0.02% hits. AID 624415, 2012; in the data active means activity change below about -50%; inconclusive means between about -30% and that limit;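 further: stimulus is agonist 54-4 at its EC80 concentration; on the % scale 0 is the no-effect control and ±100 the full control effect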
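TRPML1-DL cells, Tet-induced overnight (~16 h, 37 °C) at 1,500 cells/well, were loaded with Ca8 no-wash dye plus quencher for 45-90 min at room temperature. Compounds were pinned during FDSS kinetic reading; agonist 54-4 at EC80 (4 uM final) then added.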
TRPV1 PAM: HTS Assay for Compounds that Act as Potentiators of the Vanilloid Receptor 1 | 320,000 compounds, 0.02% hits | potentiation, % at 8.33 µM | TRPV1-expressing cells, Fluo-8 calcium influx, capsaicin EC20 potentiation | Transient receptor potential cation channel subfamily V member 1 (Homo sapiens), Q8NER1 | AID 540277, 2011; in the data active means potentiation above about 80%; inconclusive means between about 30% and that limit; further: 0% is about no effect
Target sequence (Q8NER1 whole entry, looked up): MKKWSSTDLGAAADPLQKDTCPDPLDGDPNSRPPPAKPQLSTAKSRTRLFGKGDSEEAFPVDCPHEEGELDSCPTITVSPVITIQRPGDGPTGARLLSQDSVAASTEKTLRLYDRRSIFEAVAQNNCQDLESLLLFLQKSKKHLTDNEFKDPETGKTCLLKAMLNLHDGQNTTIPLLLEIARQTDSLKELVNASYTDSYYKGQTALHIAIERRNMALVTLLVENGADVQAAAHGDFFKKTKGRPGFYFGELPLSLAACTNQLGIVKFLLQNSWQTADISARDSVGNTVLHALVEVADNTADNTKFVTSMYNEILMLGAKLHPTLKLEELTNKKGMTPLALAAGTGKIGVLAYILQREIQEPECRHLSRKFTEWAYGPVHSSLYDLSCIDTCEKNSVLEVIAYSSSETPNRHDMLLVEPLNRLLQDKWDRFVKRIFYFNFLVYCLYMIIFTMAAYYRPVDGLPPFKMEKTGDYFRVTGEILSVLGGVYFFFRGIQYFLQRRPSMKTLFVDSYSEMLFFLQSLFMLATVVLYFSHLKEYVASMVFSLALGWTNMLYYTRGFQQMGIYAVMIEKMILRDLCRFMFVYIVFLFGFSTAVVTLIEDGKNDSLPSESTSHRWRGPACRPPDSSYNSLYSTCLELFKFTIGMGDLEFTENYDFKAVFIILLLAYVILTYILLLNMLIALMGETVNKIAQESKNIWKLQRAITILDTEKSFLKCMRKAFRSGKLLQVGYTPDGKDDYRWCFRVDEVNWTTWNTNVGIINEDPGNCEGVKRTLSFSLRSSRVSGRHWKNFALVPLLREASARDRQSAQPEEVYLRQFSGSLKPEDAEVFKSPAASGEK
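Cells expressing TRPV1 were dye-loaded with Fluo-8 and read kinetically: 10 s baseline, 3 min after compound (agonist portion), then 2 min after EC20 capsaicin (allosteric enhancer portion). Calcium-bound dye fluorescence at 480/520 nm.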
AT treatment: qHTS Assay for Identifying a Potential Treatment of Ataxia-Telangiectasia | F2112 A-T fibroblasts, KAP-1 phosphorylation AlphaLISA; neocarzinostatin DNA damage 30 min before lysis | 320,000 compounds, 0.19% hits | AID 485349, 2010 | Potency, µM (highest dose often 57.5 µM), without a hit: top-dose activation, most hits filed as activators; further: potency means the concentration at half of the fitted maximal effect; % of control where 0% means no effect; nearly all actives have a fitted effect of over 45% in size
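hTERT-immortalized A-T patient fibroblasts (F2112), 500 cells/well in OPTI-MEM, 1% FBS, got compounds for 60 min, then NCS for 30 min at 37C. Lysates were then assayed for phospho-KAP-1 by AlphaLISA (anti-pKAP1 donor, anti-KAP1 acceptor beads), 6 hr at 25C.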
TRPV1 ag: HTS Assay for Compounds that Act as Agonists of the Vanilloid Receptor 1. Transient receptor potential cation channel subfamily V member 1 (Homo sapiens), Q8NER1. TRPV1-expressing cells, Fluo-8 calcium influx, agonist mode. activation, % at 8.33 µM. 320,000 compounds, 0.19% hits; in the data active means activation above about 80%; inconclusive means between about 30% and that limit; further: 0% is about no effect
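Fluo-8 calcium influx in TRPV1-expressing cells, kinetic read (ex 480/em 520 nm). Compound added and read 3 min for agonist activity, followed by capsaicin at EC20 final and 2 min further read for enhancement.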
RGS4 inhibitor: Inhibitors of Regulator of G Protein Signaling (RGS) 4: qHTS; Transcreener GDP fluorescence polarization, RGS4-accelerated GTP hydrolysis; Potency, µM (series often up to 114 µM), for inactives: at the highest dose activity change, negative = inhibition, most hits filed as inhibitors; 390,000 compounds, 0.039% hits; further: potency means the concentration at half of the fitted maximal effect; on the % scale 0 is the no-effect control and ±100 the full control effect; nearly all actives have a fitted effect of over 75% in size
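MLSMR compounds (23 nl, pin-transferred) preincubated 10 min at room temperature with a 500nM (2x) first reagent, then RGS4 at 900nM (2x) plus Transcreener GDP mix added; fluorescence polarization (620/688 nm) read before and after 90 min at 30 °C.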
Numbers without * were called inactive; ? = inconclusive; . = no result shown; ! = a repeat was not active; [ ] = remark or other dose. Compounds with a hit are over-represented: about 0.5% of the library has one in this group of screens. Unless noted, the call rests on the fitted dose curve; in most records, active means well fitted curve in the direction sought with a large enough effect; inconclusive means small, poorly fitted or top-dose-only effect, or another doubt; inactive means no such curve, though single readings can be large; an effect the other way counts as inactive or inconclusive.

SMILES	TRPML1 ag	TRPML1 inh	TRPV1 PAM	AT treatment	TRPV1 ag	RGS4 inhibitor
CN(C)c1ccc2c3c(cccc13)C(=O)N(c1ccccc1)C2=O	.	.	2.4	3.1%	1.5	.
N#CC1=C(N)C2=C(N3CCCCC3)CCCC2C1(C#N)C#N (stereo unspecified)	1.7	13.5	-4.7	-2.7%	1.6	-29.5%
CCOc1ccccc1CNc1nc2ccccc2n1C	-1.1	5.5	83.7*	14.1%	6.0	11.8%
Cc1cc2oc(C(=O)Nc3cccnc3)c(C)c2cc1C	-0.3	13.6	0.2	-3.0%	85.0*	4.4%
CC[C@H](NC(C)C)[C@H](O)c1ccc(O)c2[nH]c(=O)ccc12	.	.	.	.	.	23.8µM*!
CC[n+]1c(/C=C/C=C/N(C(C)=O)c2ccccc2)sc2ccccc21	0.4	-10.1	-4.5	-4.8%	-2.9	?
Brc1ccc(OCc2nnc3n2CCC3)cc1	1.1	23.5	1.6	-3.6%	-5.1	8.7%
COc1ccc(CC(=O)NCc2ccc(-n3cccc3)cc2)cc1OC	-1.2	4.7	-24.1	-7.4%	80.8*	-5.0%
Cc1cccc(N2C(=O)c3cccc4c(N)ccc(c34)C2=O)c1	104.0*	-9.9	14.5	34.0%	148.4*	15.6%
COc1ccc2c(c1)C/C(=C\c1ccc(N(C)C)cc1)C2=O	71.6*	.	.	.	.	.
CCOC(=O)[C@H]1[C@H]2COc3ccc(OC)cc3[C@@H]2N2C(=O)c3ccc(Cl)cc3NC(=O)[C@@]12C	-0.2	37.7	?	7.0%	90.2*	14.1%
COCCNC(=O)c1ccc(NS(=O)(=O)c2cc(C)ccc2C)cc1	1.3	-8.5	6.4	0.0%	-4.8	5.8%
COc1ccc(C(=O)N(C)C2CCCN(Cc3ccccc3F)C2)cc1OC (stereo unspecified)	-0.8	4.3	81.9*	3.9%	-3.0	1.0%
CS(=O)(=O)c1ccc2nc(NC(=O)CS(=O)(=O)Cc3ccccc3)sc2c1	0.8	-9.5	-19.7	8.7%	4.9	-6.4%
Cc1cccc(N2CCN(S(=O)(=O)c3c(C(=O)N4CCC(C)CC4)c(C)n(C)c3C)CC2)c1C	?	4.8	.	.	.	-3.5%
Cc1cc(N)c(NC2=CC(=O)CC(C)(C)C2)cc1C	59.5*	4.1	?	5.9%	1.9	10.7%
O=C(COC(=O)/C=C/c1ccccc1)Nc1cccnc1Cl	0.4	-7.6	2.1	10.2%	7.8	-14.7%
O=C(/C=C/c1ccccc1)Nc1cccnc1Cl	-1.4	-11.9	-30.4	4.2%	84.2*	-8.4%
N[C@]1(C(=O)O)CCc2cc(P(=O)(O)O)ccc21	.	.	.	.	.	212.2%[56.9 µM]
Cc1ccc(CNC(=O)Cc2ccc(-n3cccc3)cc2)cc1	0.6	22.9	-2.8	4.4%	3.9	-20.2%
Cn1c(=O)c2c(nc(SCCCC#N)n2Cc2ccccc2F)n(C)c1=O	0.5	-5.1	3.5	9.5%	-3.2	-3.4%
CC[C@@H]1CCC[C@@H](O)[C@@H](C)C(=O)O[C@H](C)[C@@H](C)C/C=C(C)/C(OC)=C\C(=O)N(C)C([C@@H](C)CC)C(=O)N(C)[C@@H](C(C)C)C(=O)N(C)[C@@H](COC)C(=O)N2CCC[C@H]2C(=O)N(C)[C@@H](C(C)C)C(=O)N2CCC[C@H]2C(=O)O1 (stereo partly specified)	51.1*	.	.	.	.	.
CC(=O)N1CCOc2ccc(S(=O)(=O)N3CC(C)CC(C)C3)cc21 (stereo unspecified)	-0.4	-20.7	-7.9	5.9%	10.6	-8.4%[56.9 µM]
O=C1c2cccnc2C(=O)N1C1CCCCC1	1.1	-11.0	13.2	-2.6%	-1.1	-18.4%
COc1cc(/C=C2/S/C(=N/S(=O)(=O)c3ccccc3)NC2=O)c([N+](=O)[O-])cc1OC	1.2	-7.7	-2.5	0.5%	0.6	-0.4%[11.4 µM]
SMILES	TRPML1 ag	TRPML1 inh	TRPV1 PAM	AT treatment	TRPV1 ag	RGS4 inhibitor
CCOC(=O)[C@H]1[C@H]2COc3ccc(Cl)cc3[C@@H]2N2C(=O)c3ccc(Cl)cc3NC(=O)[C@@]12C	0.9	22.9	0.2	3.9%	87.2*	-9.9%
COc1ccc(CCNC(=O)CSc2ccccn2)cc1	-0.2	5.6	-13.8	10.5%	-2.7	-3.9%
COc1ccc(OC)c(/C=C/C(=O)OCC(=O)NC2CCCCCCC2)c1	1.7	14.0	7.6	9.2%	-0.4	-2.3%
N#CC(C#N)=C1C=C2C=C(N3CCCCC3)CCC2CC1 (stereo unspecified)	108.8*	-26.1	-0.3	6.9%	101.8*	-6.3%
Cn1c(NC(=O)Cc2cccc3ccccc23)cc(=O)n(C)c1=O	-0.7	-9.7	-20.7	-1.0%	?	0.9%
Nc1ccc2c3c(cccc13)C(=O)N(c1ccccc1)C2=O	93.6*	-3.4	1.9	11.9%	-2.1	13.9%
CCCCN(C)C1=CC2=CC(=C(C#N)C#N)CCC2CC1 (stereo unspecified)	125.3*	-64.3*	-2.2	4.1%	101.5*	1.7%
O=S(=O)([N-]c1nc2ccccc2nc1-n1cc[n+](Cc2ccccc2)c1)c1ccc(Cl)cc1	0.0	-28.8	6.0	20µM*	2.3	-2.8%
COC(=O)c1c(C(=O)OC)c(-c2ccccc2)n2c1CS(=O)C2 (stereo unspecified)	0.5	34.4	91.5*	.	-6.8	13.8%
Cc1nc2c(n1C1CCCCC1)C(=O)c1ccccc1C2=O	65.4*	-4.4	-5.9	1.6%	-3.6	-20.2%
Cc1cc2c(NC(=O)CCCC(=O)O)cccc2nn1	-0.2	5.6	-19.6	7.6%	-1.8	28.0%
CCCc1nn2c(=O)cc(COC(=O)c3cccc(NC(=O)CCc4ccccc4)c3)nc2s1	2.4	-62.2*	.	.	.	-1.7%
COCCNC(=O)CSc1n[nH]c(=O)n1CCc1ccccc1	.	.	24.3	17.8µM*	-5.1	14.3%
Cc1cc(NC(=O)CSc2nc(-c3cccnc3)ccc2C#N)no1	-0.4	-7.5	7.6	3.1%	0.1	14.6%[11.4 µM]
CC(C)OP(=O)(OC(C)C)C(O)c1ccc(N(C)C)cc1 (stereo unspecified)	0.2	4.2	9.1	5.01µM*	-1.0	-43.7%
CCC(NC(C)C)C(O)c1ccc(O)c(O)c1 (stereo unspecified)	0.3	-7.7	-1.3	-8.1%	1.9	?
COC(=O)c1ccc(NC(=O)C(C)Oc2ccccc2)cc1 (stereo unspecified)	-0.7	2.6	-3.7	3.4%	8.2	-1.1%
CCCCCCC/C=C\CCCCCCCCC(=O)O	.	.	.	.	.	23.8µM*
